Broadly, the AC50 is the midpoint of the concentration-response curve, whichever way the signal moves.

Inconclusive results are not listed. The source made the active and inactive calls. Rule for the calls: active = hit-call score of the fitted dose curve at least 0.9, where 1 is the maximum; inconclusive = response in the unintended direction; inactive = score below 0.9.

Read-out in the experiment: HMG-CoA synthase (HMGCS2), HMGCS2 (gene 3158)
The experiment in a line: CLD_HMGCS2_6hr: CellzDirect (CLD) Gene Expression Assay for HMG-CoA synthase (HMGCS2) at 6 hours (AID 2283682).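 Note: actives raise HMGCS2 transcript above the 0.2% DMSO vehicle baseline.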 On the procedure: CLD_6hr is a cell-based, multiplexed-readout assay that uses hepatocyte, a human liver primary cell, with measurements taken at 6 hours after chemical dosing in a 96-well plate.CLD_HMGCS2_6hr is one of 16 assay component(s) measured or calculated from the CLD_6hr assay. It is designed to make measurements of mRNA induction, a form of inducible reporter, as detected with chemiluminescence signals by Quantitative Nuclease Protection Assay (qNPA) technology.Data from the assay component CLD_HMGCS2_6hr was analyzed at the endpoint, CLD_HMGCS2_6hr, in the positive analysis fitting direction relative to DMSO as the negative control and baseline of activity. Using a type of inducible reporter, gain-of-signal activity can be used to understand changes in the reporter gene as they relate to the gene HMGCS2. Furthermore, this assay endpoint can be referred to as a primary readout. To generalize the intended target to other relatable targets, this assay endpoint is annotated to the lyase intended target family, where subfamily is HMG-CoA synthase.
Human hepatocyte cultures were treated daily for two consecutive days with fresh dosing solutions containing appropriate concentrations of the 320 ToxCast chemicals (chemical identities were blinded to CellzDirect and other ToxCast collaborators), vehicle control (0.2% DMSO), and positive control inducers as summarized in Table 1. Due to the large number of treatment groups and chemicals examined, the ToxCast chemicals were divided into two groups (spanning two independent cultures of hepatocytes from separate donor preparations (Hu778: ToxCast plates 1 and 2; Hu776: ToxCast plates 3 and 4). Each preparation of human hepatocyte cultures was treated with respective vehicle control, medium only control, set of six positive controls/reference chemicals for the five hepatic receptor pathways, and a subset of eight of the ToxCast chemicals (indoxacarb, pyrithiobac-sodium, norflurazon, cyhalofop-butyl, methomyl, thiram, acetochlor, and propiconazole). These replicate data, coupled with internal replicates designed within the blinded ToxCast chemical library, provided additional data to evaluate interindividual differences between hepatocyte preparations and their potential impact on chemical profiles.Cell morphology and integrity were evaluated using phase-contrast microscopy as an indicator of hepatocyte cell health (Tyson & Green, 1987). Cultures for each treatment group (i.e., media, vehicle [0.2% DMSO], positive control inducers [multiple concentrations], and the ToxCast chemicals [multiple concentrations]) were observed and cell morphology was assessed relative to vehicle control cultures at each harvest time point (0, 6, 24, or 48 h). […] Images were evaluated at the conclusion of the study to assess changes in cell integrity and account for the effects of chemical exposure on uncharacteristic changes in concentration-dependent gene expression profiles. The results from these determinations of apparent cytotoxicity were annotated (yes/no) alongside the corresponding qNPA data for reference.At the conclusion of each treatment period, hepatocyte cultures (96-well) were washed with 1 volume of HBSS, lysed by addition of 25 ul ArrayPlate lysis buffer (HTG, Tucson, AZ), and 70 ul/well of Denaturation Oil, denatured by incubation at 95C for 10 min, and frozen at approximately -70C until analysis by nuclease protection assay (qNPA) (Roberts et al., 2007). For qNPA analysis, cell lysates were thawed at 50C for approximately 30 min, qNPA probes were added, and samples were incubated at 95C for 10 min to begin the detection process by denaturing the target RNA, dissociating the duplexes and secondary structure hybridization. At the conclusion of the hybridization period, S1 nuclease reagent was added to each sample to digest all nonprotected nucleotides at 50C for 60-90 min. […]
As for `O=C(Nc1ccccc1)Nc1cnns1`, the outcome was inactive.

On to `COC(=O)c1ccccc1S(=O)(=O)NC(=O)Nc1nc(C)nc(OC)n1`, for which the AC50 was 0.0117 µM (active). `O=[N+]([O-])/N=C1\NCCN1Cc1ccc(Cl)nc1`: the result was inactive.

For `CNC(=O)CSP(=S)(OC)OC`, the compound was classed as inactive.

In the case of `O=C1c2ccccc2C(=O)N1SC(Cl)(Cl)Cl`, the compound was called inactive. Same read-out and setting: the same measure for `Oc1cc(Cl)ccc1Oc1ccc(Cl)cc1Cl`: “inactive”.

For `O=S1OCC2C(CO1)C1(Cl)C(Cl)=C(Cl)C2(Cl)C1(Cl)Cl` (centres undefined), the result was inactive. On the same count and under the same terms, the result for `[2H]C1([2H])[n+]2ccccc2-c2cccc[n+]2C1([2H])[2H]` reads “inactive”. Same read-out and setting: the result for `CCCN(CCOc1c(Cl)cc(Cl)cc1Cl)C(=O)n1ccnc1` reads “inactive”; that for `OCCOc1ccccc1`, “inactive”. The same measure, in the same setting: the same measure for `CNC(=O)Oc1cccc(N=CN(C)C)c1`: “inactive”. Regarding `CCC(C)Nc1c([N+](=O)[O-])cc(C(C)(C)C)cc1[N+](=O)[O-]` (centres undefined), the result was inactive. For the compound `O=C(O)COc1ccc(Cl)cc1Cl`, the call was inactive.

Take `O=C(O)C(F)(F)C(F)(F)C(F)(F)C(F)(F)C(F)(F)C(F)(F)C(F)(F)F`: the compound was classed as inactive.

Consider `CCN(CC)C(=O)SCc1ccc(Cl)cc1`, for which the outcome was inactive. `COP(=O)(OC)OC=C(Cl)Cl`: the outcome was inactive. Turning to `O=C(O)CCCOc1ccc(Cl)cc1Cl`, the call was inactive. For the compound `Cc1cc(C)nc(NC(=O)NS(=O)(=O)c2ccccc2C(=O)OC2COC2)n1`, the call was inactive. For the compound `CC1(c2ccc(Oc3ccccc3)cc2)OC(=O)N(Nc2ccccc2)C1=O` (centres undefined), the result was inactive.

`Cc1[nH]c(=O)n(C(C)(C)C)c(=O)c1Cl`: the outcome was inactive. Regarding `CNC(=O)/C=C(\C)OP(=O)(OC)OC`, the call was inactive. The same measure, in the same setting: the same measure for `CCS(=O)(=O)c1cccnc1S(=O)(=O)NC(=O)Nc1nc(OC)cc(OC)n1`: “inactive”; for `CCc1ccc(C(=O)NN(C(=O)c2cc(C)cc(C)c2)C(C)(C)C)cc1`: “inactive”.

With `CC[C@H](C)[C@H]1O[C@]2(C=C[C@@H]1C)C[C@@H]1C[C@@H](C/C=C(\C)[C@@H](O[C@H]3C[C@H](OC)[C@@H](O[C@H]4C[C@H](OC)[C@@H](O)[C@H](C)O4)[C@H](C)O3)[C@@H](C)/C=C/C=C3\CO[C@@H]4[C@H](O)C(C)=C[C@@H](C(=O)O1)[C@]34O)O2` (tested in a mixture with another compound), the result was inactive. Turning to `CCOCN(C(=O)CCl)c1c(C)cccc1CC`, the compound was called inactive. `Clc1ccccc1-c1nnc(-c2ccccc2Cl)nn1`: the result was inactive.

Take `CNC(=O)Oc1ccccc1OC(C)C`: the compound was classed as inactive. Consider `COc1cc(OC)nc(NC(=O)NS(=O)(=O)c2cc(NC=O)ccc2C(=O)N(C)C)n1`, for which the compound was classed as inactive.

With `Oc1ccc(Cl)cc1Cc1ccccc1`, the call was inactive.

In the case of `COC(=O)c1ccccc1CS(=O)(=O)NC(=O)Nc1nc(OC)cc(OC)n1`, the result was inactive.

As to `O=S(=O)(O)C(F)(F)C(F)(F)C(F)(F)C(F)(F)C(F)(F)C(F)(F)C(F)(F)C(F)(F)F`, the AC50 was 3.97 µM (active). As to `N#CN`, the call was inactive. In the case of `CCOc1nc(NC)nc(NC(=O)NS(=O)(=O)c2ccccc2C(=O)OC)n1`, the compound was called inactive. Still for that read-out and setting: the same measure for `CC(C)(C)C(O)C(Oc1ccc(Cl)cc1)n1cncn1` (centres undefined): “inactive”.

Source of the values: PubChem BioAssay (EPA / NIEHS).
